{"source": "the supplement of paper PMC8728848", "binders": {"B1": {"name": "PFL (Pseudomonas fluorescens) (protein)", "chain": "MSKYAVANQWGGSSAPWHPGGTWVLGARDNQNVVAIEIKSGDGGKSFTGTMTYAGEGPIGFKAQRTGQNQYNVENQWGGNDAPWHPGGKWVIGGRDNQNVIALSVTSSDGGKNLSGTNTYANEGPIGFRGQIE"}}, "assay_in_all_cases": "glycan array binding signal (z-score within array); higher = stronger binding", "details_in_all_cases": "glycan notation: IUPAC condensed, linker removed", "key": {"[1]": {"target": "Fuc(a1-2)Gal(b1-3)GalNAc(b1-3)Gal(a1-4)Gal(b1-4)Glc", "procedure,_shortened": "(§1)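 Arrays were curated from the Consortium for Functional Glycomics database, 3228 in total, and kept only where the protein sequence was available. Binding is expressed as a within-array Z-score. This score was averaged across arrays of the same protein sequence at different concentrations or buffers and across linkers, and negative values can be read as non-binding.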"}, "[2]": {"target": "Fuc(a1-2)Gal(b1-3)GlcNAc(b1-3)[Gal(b1-4)GlcNAc(b1-6)]Gal(b1-4)Glc", "procedure,_shortened": "as §1"}, "[3]": {"target": "Fuc(a1-2)Gal(b1-3)[Fuc(a1-4)]GlcNAc(b1-3)[Fuc(a1-3)[Gal(b1-4)]GlcNAc(b1-6)]Gal(b1-4)Glc", "procedure,_shortened": "as §1"}, "[4]": {"target": "Fuc(a1-2)[Gal(a1-3)]Gal(b1-3)GlcNAc(b1-2)Man(a1-3)[Fuc(a1-2)[Gal(a1-3)]Gal(b1-3)GlcNAc(b1-2)Man(a1-6)]Man(b1-4)GlcNAc(b1-4)[Fuc(a1-6)]GlcNAc", "procedure,_shortened": "as §1"}, "[5]": {"target": "Fuc(a1-2)[Gal(a1-3)]Gal(b1-4)GlcNAc(b1-2)Man(a1-3)[Fuc(a1-2)[Gal(a1-3)]Gal(b1-4)GlcNAc(b1-2)Man(a1-6)]Man(b1-4)GlcNAc(b1-4)GlcNAc", "procedure,_shortened": "as §1"}, "[6]": {"target": "Fuc(a1-2)[GalNAc(a1-3)]Gal(b1-3)GlcNAc(b1-2)Man(a1-3)[Fuc(a1-2)[GalNAc(a1-3)]Gal(b1-3)GlcNAc(b1-2)Man(a1-6)]Man(b1-4)GlcNAc(b1-4)[Fuc(a1-6)]GlcNAc", "procedure,_shortened": "as §1"}, "[7]": {"target": "Fuc(a1-2)[GalNAc(a1-3)]Gal(b1-4)Glc", "procedure,_shortened": "as §1"}, "[8]": {"target": "Fuc(a1-2)[GalNAc(a1-3)]Gal(b1-4)GlcNAc(b1-3)[Fuc(a1-2)[GalNAc(a1-3)]Gal(b1-4)GlcNAc(b1-6)]GalNAc", "procedure,_shortened": "as §1"}, "[9]": {"target": "Fuc(a1-2)[GalNAc(a1-3)]Gal(b1-4)[Fuc(a1-3)]GlcNAc", "procedure,_shortened": "as §1"}, "[10]": {"target": "Fuc(a1-3)GlcNAc", "procedure,_shortened": "as §1"}, "[11]": {"target": "Fuc(a1-3)[GalNAc(b1-4)]GlcNAc", "procedure,_shortened": "as §1"}, "[12]": {"target": "Fuc(a1-4)GlcNAc", "procedure,_shortened": "as §1"}, "[13]": {"target": "Gal(a1-3)Gal(b1-3)[Fuc(a1-4)]GlcNAc(b1-2)Man(a1-3)[Gal(a1-3)Gal(b1-3)[Fuc(a1-4)]GlcNAc(b1-2)Man(a1-6)]Man(b1-4)GlcNAc(b1-4)GlcNAc", "procedure,_shortened": "as §1"}, "[14]": {"target": "Gal(b1-3)[Fuc(a1-4)]GlcNAc(b1-2)Man(a1-3)[Gal(b1-3)[Fuc(a1-4)]GlcNAc(b1-2)Man(a1-6)]Man(b1-4)GlcNAc(b1-4)[Fuc(a1-6)]GlcNAc", "procedure,_shortened": "as §1"}, "[15]": {"target": "Gal(b1-4)GlcNAc(b1-2)[Gal(b1-4)GlcNAc(b1-4)]Man(a1-3)[Gal(b1-4)GlcNAc(b1-2)[Gal(b1-4)GlcNAc(b1-6)]Man(a1-6)]Man(b1-4)GlcNAc(b1-4)GlcNAc", "procedure,_shortened": "as §1"}, "[16]": {"target": "Gal(b1-4)GlcNAc(b1-2)[Gal(b1-4)GlcNAc(b1-4)]Man(a1-3)[GlcNAc(b1-4)][Gal(b1-4)GlcNAc(b1-2)Man(a1-6)]Man(b1-4)GlcNAc(b1-4)GlcNAc", "procedure,_shortened": "as §1"}, "[17]": {"target": "Gal(b1-4)GlcNAc(b1-3)Gal(b1-3)GalNAc", "procedure,_shortened": "as §1"}, "[18]": {"target": "Gal(b1-4)GlcNAc(b1-6)[Gal(b1-3)]GalNAc", "procedure,_shortened": "as §1"}, "[19]": {"target": "Gal(b1-4)GlcNAc(b1-6)[Gal(b1-4)GlcNAc(b1-3)]GalNAc", "procedure,_shortened": "as §1"}, "[20]": {"target": "Gal3S(b1-3)GalNAc", "procedure,_shortened": "as §1"}, "[21]": {"target": "Gal6S(b1-4)Glc6S", "procedure,_shortened": "as §1"}, "[22]": {"target": "GalNAc3S(b1-4)[Fuc(a1-3)]GlcNAc", "procedure,_shortened": "as §1"}, "[23]": {"target": "Glc(a1-4)Glc", "procedure,_shortened": "as §1"}, "[24]": {"target": "GlcNAc(a1-4)Gal(b1-4)GlcNAc(b1-3)Gal(b1-4)GlcNAc", "procedure,_shortened": "as §1"}, "[25]": {"target": "GlcNAc(b1-3)Gal(b1-4)GlcNAc(b1-2)Man(a1-3)[GlcNAc(b1-3)Gal(b1-4)GlcNAc(b1-2)Man(a1-6)]Man(b1-4)GlcNAc(b1-4)GlcNAc", "procedure,_shortened": "as §1"}, "[26]": {"target": "GlcNAc(b1-3)Gal(b1-4)GlcNAc(b1-3)GalNAc", "procedure,_shortened": "as §1"}, "[27]": {"target": "GlcNAc(b1-3)Gal(b1-4)GlcNAc(b1-3)[GlcNAc(b1-3)Gal(b1-4)GlcNAc(b1-3)]GalNAc", "procedure,_shortened": "as §1"}, "[28]": {"target": "GlcNAc(b1-3)Gal(b1-4)GlcNAc(b1-6)[Gal(b1-3)]GalNAc", "procedure,_shortened": "as §1"}, "[29]": {"target": "GlcNAc(b1-6)Gal(b1-4)GlcNAc", "procedure,_shortened": "as §1"}, "[30]": {"target": "Man(a1-2)Man(a1-3)[Man(a1-2)Man(a1-6)]Man(a1-6)[Man(a1-2)Man(a1-2)Man(a1-3)]Man(b1-4)GlcNAc(b1-4)GlcNAc", "procedure,_shortened": "as §1"}, "[31]": {"target": "Man(a1-2)Man(a1-3)[Man(a1-6)]Man(a1-6)[Man(a1-2)Man(a1-3)]Man(b1-4)GlcNAc(b1-4)GlcNAc", "procedure,_shortened": "as §1"}, "[32]": {"target": "Man(a1-2)Man(a1-6)[Man(a1-3)]Man(a1-6)[Man(a1-2)Man(a1-2)Man(a1-3)]Man(b1-4)GlcNAc(b1-4)GlcNAc", "procedure,_shortened": "as §1"}, "[33]": {"target": "Man(a1-3)[Man(a1-6)]Man(a1-6)[Man(a1-2)Man(a1-3)]Man(b1-4)GlcNAc(b1-4)GlcNAc", "procedure,_shortened": "as §1"}, "[34]": {"target": "Man(a1-3)[Man(a1-6)]Man(a1-6)[Man(a1-3)]Man", "procedure,_shortened": "as §1"}, "[35]": {"target": "Man(a1-3)[Man(a1-6)]Man(a1-6)[Man(a1-3)]Man(b1-4)GlcNAc(b1-4)GlcNAc", "procedure,_shortened": "as §1"}, "[36]": {"target": "Neu5Ac(a2-3)Gal(b1-3)[Fuc(a1-4)]GlcNAc", "procedure,_shortened": "as §1"}, "[37]": {"target": "Neu5Ac(a2-3)Gal(b1-4)[Fuc(a1-3)]GlcNAc(b1-3)Gal", "procedure,_shortened": "as §1"}, "[38]": {"target": "Neu5Ac(a2-6)Gal(b1-4)GlcNAc(b1-2)Man(a1-3)[GlcNAc(b1-2)Man(a1-6)]Man(b1-4)GlcNAc(b1-4)GlcNAc", "procedure,_shortened": "as §1"}, "[39]": {"target": "Neu5Ac(a2-6)Gal(b1-4)GlcNAc(b1-3)Gal(b1-4)GlcNAc(b1-6)[Gal(b1-3)]GalNAc", "procedure,_shortened": "as §1"}, "[40]": {"target": "Neu5Ac(a2-6)Gal(b1-4)GlcNAc(b1-6)[Gal(b1-3)]GalNAc", "procedure,_shortened": "as §1"}, "[41]": {"target": "Neu5Gc(a2-6)GalNAc", "procedure,_shortened": "as §1"}}, "note": "The sample as a whole holds a higher share of the strongest signals than the screen did."}
{"binder": "B1", "values": [{"measurement": "glycan array binding signal (z-score)", "setting": "[1]", "result": -0.111}, {"measurement": "glycan array binding signal (z-score)", "setting": "[2]", "result": -0.11}, {"measurement": "glycan array binding signal (z-score)", "setting": "[3]", "result": -0.113}, {"measurement": "glycan array binding signal (z-score)", "setting": "[4]", "result": 0.415}, {"measurement": "glycan array binding signal (z-score)", "setting": "[5]", "result": -0.073}, {"measurement": "glycan array binding signal (z-score)", "setting": "[6]", "result": 0.249}, {"measurement": "glycan array binding signal (z-score)", "setting": "[7]", "result": -0.112}, {"measurement": "glycan array binding signal (z-score)", "setting": "[8]", "result": -0.103}, {"measurement": "glycan array binding signal (z-score)", "setting": "[9]", "result": -0.111}, {"measurement": "glycan array binding signal (z-score)", "setting": "[10]", "result": -0.12}, {"measurement": "glycan array binding signal (z-score)", "setting": "[11]", "result": -0.105}, {"measurement": "glycan array binding signal (z-score)", "setting": "[12]", "result": -0.116}, {"measurement": "glycan array binding signal (z-score)", "setting": "[13]", "result": 0.499}, {"measurement": "glycan array binding signal (z-score)", "setting": "[14]", "result": 0.665}, {"measurement": "glycan array binding signal (z-score)", "setting": "[15]", "result": 0.988}, {"measurement": "glycan array binding signal (z-score)", "setting": "[16]", "result": -0.117}, {"measurement": "glycan array binding signal (z-score)", "setting": "[17]", "result": -0.116}, {"measurement": "glycan array binding signal (z-score)", "setting": "[18]", "result": -0.113}, {"measurement": "glycan array binding signal (z-score)", "setting": "[19]", "result": -0.108}, {"measurement": "glycan array binding signal (z-score)", "setting": "[20]", "result": -0.116}, {"measurement": "glycan array binding signal (z-score)", "setting": "[21]", "result": -0.107}, {"measurement": "glycan array binding signal (z-score)", "setting": "[22]", "result": -0.116}, {"measurement": "glycan array binding signal (z-score)", "setting": "[23]", "result": -0.116}, {"measurement": "glycan array binding signal (z-score)", "setting": "[24]", "result": -0.117}, {"measurement": "glycan array binding signal (z-score)", "setting": "[25]", "result": -0.111}, {"measurement": "glycan array binding signal (z-score)", "setting": "[26]", "result": -0.112}, {"measurement": "glycan array binding signal (z-score)", "setting": "[27]", "result": -0.11}, {"measurement": "glycan array binding signal (z-score)", "setting": "[28]", "result": -0.115}, {"measurement": "glycan array binding signal (z-score)", "setting": "[29]", "result": -0.117}, {"measurement": "glycan array binding signal (z-score)", "setting": "[30]", "result": 3.46}, {"measurement": "glycan array binding signal (z-score)", "setting": "[31]", "result": 9.19}, {"measurement": "glycan array binding signal (z-score)", "setting": "[32]", "result": 11.7}, {"measurement": "glycan array binding signal (z-score)", "setting": "[33]", "result": 13.2}, {"measurement": "glycan array binding signal (z-score)", "setting": "[34]", "result": 7.17}, {"measurement": "glycan array binding signal (z-score)", "setting": "[35]", "result": 10.9}, {"measurement": "glycan array binding signal (z-score)", "setting": "[36]", "result": -0.12}, {"measurement": "glycan array binding signal (z-score)", "setting": "[37]", "result": -0.117}, {"measurement": "glycan array binding signal (z-score)", "setting": "[38]", "result": 0.313}, {"measurement": "glycan array binding signal (z-score)", "setting": "[39]", "result": -0.118}, {"measurement": "glycan array binding signal (z-score)", "setting": "[40]", "result": -0.117}, {"measurement": "glycan array binding signal (z-score)", "setting": "[41]", "result": -0.114}]}
